# PubChem BioAssay (NCI)
# The panel holds about 79,000 compounds, 15% with a hit somewhere; the sample as a whole holds those more often. Unmarked numbers belong to inactive results. Active and inactive are the calls of the source. Cut-off read from the data, not from the text of the source: active = growth inhibition above about 70%; inactive = the rest.
# Legend:
# [1] = NCI Yeast Anticancer Drug Screen. Data for the rad52 strain (AID 147);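 note: 0% = growth of vehicle-treated control cultures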; settings: S. cerevisiae rad52 mutant growth inhibition, active compounds read high
# Procedure, shortened: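 Compounds are applied to a genetically defined yeast strain lacking normal DNA damage repair, and inhibition of growth is expressed relative to cultures given vehicle only.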
# [2] = NCI Yeast Anticancer Drug Screen. Data for the wt1 strain (AID 149);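 note: 0% = growth of vehicle-treated wt1 cultures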; settings: S. cerevisiae wt1 strain (SPY 50644) growth inhibition, active compounds read high
# Procedure, shortened: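 Each compound is tested on wt1 yeast and the loss of growth versus vehicle gives the inhibition value.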
# [3] = NCI Yeast Anticancer Drug Screen. Data for the rad50EPP+ strain (AID 151);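 note: 0% = growth of vehicle-treated control cultures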; settings: S. cerevisiae rad50 mutant strain, active compounds read high
# Procedure, shortened: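 Compounds were applied to the rad50EPP+ yeast strain, which bears a defined DNA repair alteration, and growth inhibition was determined relative to vehicle-treated cultures.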
# [4] = NCI Yeast Anticancer Drug Screen. Data for the mgt1 strain (AID 153); settings: S. cerevisiae mgt1 mutant growth inhibition, active compounds read high
# Procedure, shortened: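 Strain: mgt1 yeast, one of a set carrying defined DNA damage repair or cell cycle control alterations. Compound-treated growth compared with vehicle.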
# [5] = NCI Yeast Anticancer Drug Screen. Data for the rad50 strain (AID 155);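 note: 0% = growth of vehicle-only cultures of the same strain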; settings: S. cerevisiae rad50 strain growth inhibition, active compounds read high
# Procedure, shortened: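 Vehicle-treated cultures provide the reference for the growth inhibition reported for compound-exposed, repair-deficient yeast.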
# [6] = NCI Yeast Anticancer Drug Screen. Data for the mec2-1 strain (AID 157); settings: S. cerevisiae mec2-1 strain, active compounds read high
# Procedure, shortened: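 Strain: mec2-1 (DNA repair/cell cycle alteration). Compound exposure, then growth measured; inhibition expressed relative to vehicle.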
# [7] = NCI Yeast Anticancer Drug Screen. Data for the rad14 strain (AID 159);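 note: 0% = growth of vehicle-treated control cultures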; settings: S. cerevisiae rad14 strain growth inhibition, active compounds read high
# Procedure, shortened: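 Inhibition of growth is reported for a repair-deficient yeast mutant following compound treatment, calculated relative to cultures that received vehicle.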
# [8] = NCI Yeast Anticancer Drug Screen. Data for the sgs1 mgt1 strain (AID 161);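 note: 0% = growth of cultures given vehicle only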; settings: S. cerevisiae sgs1 mgt1 strain, active compounds read high
# Procedure, shortened: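 Mutant yeast exposed to compound; growth scored against vehicle-only wells.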
# [9] = NCI Yeast Anticancer Drug Screen. Data for the CLN2oe strain (AID 163);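 note: 0% = growth of vehicle-only control cultures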; settings: S. cerevisiae CLN2oe strain, active compounds read high
# Procedure, shortened: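 Growth of a genetically modified yeast strain is measured after compound exposure and compared with cultures given vehicle alone.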
# [10] = NCI Yeast Anticancer Drug Screen. Data for the cln2 rad14 strain (AID 165);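 note: 0% = growth equal to vehicle treated cultures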; settings: S. cerevisiae cln2 rad14 strain, active compounds read high
# Procedure, shortened: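 Compounds are applied to the cln2 rad14 yeast strain, and growth is then compared with that of vehicle-treated cultures to give inhibition.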
# [11] = NCI Yeast Anticancer Drug Screen. Data for the bub3 strain (AID 167); settings: S. cerevisiae bub3 mutant strain, active compounds read high
# Procedure, shortened: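 Mutant yeast screening strain plus compound; vehicle-treated cultures serve as the 0% inhibition reference.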
# [12] = NCI Yeast Anticancer Drug Screen. Data for the wt2 strain (AID 169); settings: S. cerevisiae wt2 strain growth inhibition, active compounds read high
# Procedure, shortened: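 This strain belongs to a panel of yeast strains with defined genetic alterations in DNA damage repair or cell cycle control. Compounds are applied, and growth inhibition is measured against vehicle-treated cultures.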
# [13] = NCI Yeast Anticancer Drug Screen. Data for the mlh1 strain (AID 171);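 note: 0% = growth of vehicle-treated control cultures of the same strain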; settings: S. cerevisiae mlh1 strain growth inhibition, active compounds read high
# Procedure, shortened: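 Growth of the mutant yeast strain after compound exposure, expressed as inhibition relative to vehicle-only controls.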
# [14] = NCI Yeast Anticancer Drug Screen. Data for the sgs1 strain (AID 173);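 note: 0% = growth of vehicle-only control cultures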; settings: S. cerevisiae sgs1 mutant, active compounds read high
# Procedure, shortened: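 Growth of a yeast strain bearing a defined genetic alteration is measured after compound treatment. Inhibition is expressed relative to vehicle-only controls.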
# [15] = NCI Yeast Anticancer Drug Screen. Data for the mlh1 rad18 strain (AID 175); settings: S. cerevisiae mlh1 rad18 strain growth inhibition, active compounds read high
# Procedure, shortened: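 Read-out is yeast growth inhibition, calculated against vehicle-only controls. The compound was applied to a strain engineered with DNA damage repair alterations.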
# [16] = NCI Yeast Anticancer Drug Screen. Data for the rad18 strain (AID 177); settings: S. cerevisiae rad18 mutant growth inhibition, active compounds read high
# Procedure, shortened: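 Growth of the mutant yeast strain after compound exposure, normalised to vehicle-only cultures.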
# [17] = at 5.0 µM (retest, dose inferred, filed as 0.5)
# [18] = at 50.0 µM (retest, dose inferred, filed as 5.0)
compound,measurement,setting,value
Cc1cccc2c(Cl)c3cccc(C)c3nc12,growth inhibition,[1]; at 1.2 µM,1%
same,growth inhibition,[1]; at 3.7 µM,-1%
same,growth inhibition,[1]; at 11.0 µM,8%
same,growth inhibition,[1]; at 33.0 µM,42%
same,growth inhibition,[1]; at 100.0 µM,65%
same,growth inhibition,[2]; at 1.2 µM,-2%
same,growth inhibition,[2]; at 3.7 µM,-3%
same,growth inhibition,[2]; at 11.0 µM,-1%
same,growth inhibition,[2]; at 33.0 µM,-1%
same,growth inhibition,[2]; at 100.0 µM,2%
same,growth inhibition,[3]; at 1.2 µM,2%
same,growth inhibition,[3]; at 3.7 µM,5%
same,growth inhibition,[3]; at 11.0 µM,26%
same,growth inhibition,[3]; at 33.0 µM,64%
same,growth inhibition,[3]; at 100.0 µM,61%
same,growth inhibition,[4]; at 1.2 µM,-4%
same,growth inhibition,[4]; at 3.7 µM,1%
same,growth inhibition,[4]; at 11.0 µM,-7%
same,growth inhibition,[4]; at 33.0 µM,0%
same,growth inhibition,[4]; at 100.0 µM,-10%
same,growth inhibition,[5]; at 1.2 µM,1%
same,growth inhibition,[5]; at 3.7 µM,10%
same,growth inhibition,[5]; [17],13%
same,growth inhibition,[5]; at 11.0 µM,21%
same,growth inhibition,[5]; at 33.0 µM,44%
same,growth inhibition,[5]; [18],75% (active)
same,growth inhibition,[5]; at 50.0 µM,75% (active)
same,growth inhibition,[5]; at 100.0 µM,62%
same,growth inhibition,[6]; at 1.2 µM,-10%
same,growth inhibition,[6]; at 3.7 µM,-13%
same,growth inhibition,[6]; [17],7%
same,growth inhibition,[6]; at 11.0 µM,-10%
same,growth inhibition,[6]; at 33.0 µM,1%
same,growth inhibition,[6]; [18],25%
same,growth inhibition,[6]; at 50.0 µM,-15.9%
same,growth inhibition,[6]; at 100.0 µM,6%
same,growth inhibition,[7]; at 1.2 µM,-2%
same,growth inhibition,[7]; at 3.7 µM,11%
same,growth inhibition,[7]; at 11.0 µM,4%
same,growth inhibition,[7]; at 33.0 µM,13%
same,growth inhibition,[7]; at 100.0 µM,12%
same,growth inhibition,[8]; [17],-6%
same,growth inhibition,[8]; [18],58%
same,growth inhibition,[8]; at 50.0 µM,-15.8%
same,growth inhibition,[9]; at 1.2 µM,-5%
same,growth inhibition,[9]; at 3.7 µM,-5%
same,growth inhibition,[9]; at 11.0 µM,-7%
same,growth inhibition,[9]; at 33.0 µM,-7%
same,growth inhibition,[9]; at 100.0 µM,-3%
same,growth inhibition,[10]; [17],-33%
same,growth inhibition,[10]; [18],10%
same,growth inhibition,[10]; at 50.0 µM,1.65%
same,growth inhibition,[11]; at 1.2 µM,-8%
same,growth inhibition,[11]; at 3.7 µM,6%
same,growth inhibition,[11]; [17],0%
same,growth inhibition,[11]; at 11.0 µM,2%
same,growth inhibition,[11]; at 33.0 µM,1%
same,growth inhibition,[11]; [18],18%
same,growth inhibition,[11]; at 50.0 µM,-28.9%
same,growth inhibition,[11]; at 100.0 µM,-17%
same,growth inhibition,[12]; at 1.2 µM,-4%
same,growth inhibition,[12]; at 3.7 µM,-3%
same,growth inhibition,[12]; at 11.0 µM,-2%
same,growth inhibition,[12]; at 33.0 µM,3%
same,growth inhibition,[12]; at 100.0 µM,5%
same,growth inhibition,[13]; at 1.2 µM,-3%
same,growth inhibition,[13]; at 3.7 µM,-2%
same,growth inhibition,[13]; at 11.0 µM,3%
same,growth inhibition,[13]; at 33.0 µM,12%
same,growth inhibition,[13]; at 100.0 µM,12%
same,growth inhibition,[14]; at 1.2 µM,-3%
same,growth inhibition,[14]; at 3.7 µM,-5%
same,growth inhibition,[14]; at 11.0 µM,-4%
same,growth inhibition,[14]; at 33.0 µM,2%
same,growth inhibition,[14]; at 100.0 µM,2%
same,growth inhibition,[15]; [17],-16%
same,growth inhibition,[15]; [18],49%
same,growth inhibition,[15]; at 50.0 µM,10.1%
same,growth inhibition,[16]; at 1.2 µM,-3%
same,growth inhibition,[16]; at 3.7 µM,-3%
same,growth inhibition,[16]; at 11.0 µM,-1%
same,growth inhibition,[16]; at 33.0 µM,6%
same,growth inhibition,[16]; at 100.0 µM,14%
